HT1080 IDH1KD tx = qHTS for induction of synthetic lethality in tumor cells producing 2HG: qHTS for the HT-1080-IDH1KD cell line | HT-1080 IDH1 knockdown viability, ATP luminescence, 48 h | Potency, µM (top dose mostly 46.1 µM), for inactives: top-dose activity, negative = toxicity, usual class: cytotoxic | hit rate 2% among 360,000 | AID 686971, 2013;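 also: 0% = DMSO wells and -100% = cell-free medium wells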
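% activity derives from luminescence (CellTiter-Glo), normalised to DMSO and no-cell wells. HT-1080-IDH1KD cells, 750/well, had 48 h compound exposure at 37 °C.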
HT1080-NT tox = qHTS for induction of synthetic lethality in tumor cells producing 2HG: qHTS for the HT-1080-NT fibrosarcoma cell line. hit rate 1.6% among 360,000. Potency, µM (highest dose often 46.1 µM), inactives show at the top dose activity, negative = less viability, actives largely listed as cytotoxic. HT-1080-NT fibrosarcoma viability, CellTiter-Glo ATP luminescence, 48 h;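 also: NT is the 2HG producing partner of a matched IDH1 knockdown line; 0% = DMSO-treated cells and -100% = media-only wells without cells; nearly all actives have a fitted effect of over 55% in size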
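Toxicity toward the 2HG-producing NT line was scored as %Activity, normalised to DMSO and no-cell wells, from CellTiter-Glo luminescence after 48 hours' treatment.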
KB-V1 cytotox = qHTS assay for MDR1-selective chemotherapeutics: Primary screen using the drug-selected MDR subline cells KB-V1. Potency, µM (highest dose often 46.1 µM), hits mostly cytotoxic. AID 1347076, 2019. KB-V1 MDR cells viability, CellTiter-Glo, 72 h. hit rate 3.4% among 400,000; also: nearly all actives have a fitted effect of over 60% in size
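Potencies derive from concentration-effect curves fitted to normalized luminescence (CellTiter-Glo) of KB-V1 cells treated for 72 h at 37 degrees C in phenol-red-free DMEM containing 10% FBS.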
KB-3-1 tox = qHTS assay for MDR1-selective chemotherapeutics: Primary screen using the parental adenocarcinoma cell KB-3-1 | AID 1347075, 2019 | KB-3-1 viability, CellTiter-Glo ATP luminescence, 72 h | Potency, µM (top dose mostly 46.1 µM), most hits filed as cytotoxic | hit rate 1.4% among 400,000; also: nearly all actives have a fitted effect of over 60% in size
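Multi-concentration cytotoxicity screen in KB-3-1 cells grown in DMEM lacking phenol red with 10% FBS. After 72 h at 37 °C with compound, ATP-dependent luminescence was recorded.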
TDP1 cell noCPT = qHTS for Inhibitors of human tyrosyl-DNA phosphodiesterase 1 (TDP1): qHTS in cells in absence of CPT; DT40 Tdp1-/- hTDP1 cells, no CPT, ATP luminescence, 48 h; Potency, µM (series often up to 46.2 µM), for the others: top-dose activity change, negative = growth inhibition, hits mostly inhibitors; hit rate 15% among 420,000; AID 686978, 2013; also: nearly all actives have a fitted effect of over 55% in size
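Luminescent ATP content (CellTiter-Glo) served as the growth readout. Knockout chicken DT40 cells expressing human TDP1 were exposed to compounds without camptothecin for a minimum 48 hr at 37 °C.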
TDP1 cell CPT = qHTS for Inhibitors of human tyrosyl-DNA phosphodiesterase 1 (TDP1): qHTS in cells in presence of CPT. chicken DT40 Tdp1-/-;hTDP1 cells + 20 nM CPT, ATP luminescence, 48 h. Potency, µM (titrated, usually from 46.2 µM), without a hit: top-dose activity change, negative = growth inhibition, usual class: inhibitors. hit rate 12% among 420,000; also: nearly all actives have a fitted effect of over 55% in size
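Chicken DT40 Tdp1-/- cells complemented with human TDP1, 400 cells/well, exposed to compounds plus 20 nM camptothecin for at least 48 h at 37 C; viability read as ATP content by CellTiter-Glo luminescence.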
* hit, by the source's call; i = inactive; ? = inconclusive; · = not tested or not shown; [ ] = another dose, or the depositor's remark. Most compounds without a hit are left out; they make up all but 19% or so of the library. Calls follow the shape of the dose curve; as a rule, active = well fitted curve in the direction sought with a large enough effect; inconclusive = small, poorly fitted or top-dose-only effect, or another doubt; inactive = no such curve, though single readings can be large; an effect the other way counts as inactive or inconclusive. Unless noted, % is scaled to controls: 0 for no effect and ±100 for the full control effect; potency is read from the fitted curve at half-maximal effect.

SMILES	HT1080 IDH1KD tx	HT1080-NT tox	KB-V1 cytotox	KB-3-1 tox	TDP1 cell noCPT	TDP1 cell CPT
COc1ccc(CCNc2nc(-c3ccc(OC)c(OC)c3)cc(C(F)(F)F)n2)cc1OC	·	·	i	?	?	18µM*
C[C@]12CCC3c4ccc(O)cc4CCC3C1CC(O)C2O (stereo not given in full)	·	·	·	·	8%	2%
Cc1cc(C)c(C(=O)N2CCCC(CNC(=O)C3(c4ccc(Cl)cc4)CC3)C2)c(=O)[nH]1 (stereo not given)	2%	13%	i	i	4%	4%
Cc1ccc2c(c1)N(CC(=O)NC1CCCc3ccccc31)C(=O)CO2 (stereo not given)	0%	1%	16µM*	i	-24%	-32%
COc1nc(Nc2ccc([N+](=O)[O-])cc2)nc(NC2CCCCC2)n1	?	-21%	i	i	?	?
CCOCCCN(C(=O)Cn1nnc(-c2ccc(C)o2)n1)C(C(=O)NC1CCCC1)c1ccc(C)o1 (stereo not given)	5%	-2%	?	i	?	?
O=C(CNc1ccc(C(F)(F)F)cc1[N+](=O)[O-])OCC(=O)c1ccccc1	9%	7%	i	i	-6%	0%
CC1=C(c2ccc(C)c(C)c2)S(=O)(=O)N=C1N1CCC(C(=O)N2CCC(C)CC2)CC1	·	·	i	i	6.5µM*	?
O=C(c1cnn2c(C(F)F)cc(-c3ccccc3)nc12)N1CCCCC1c1cccnc1 (stereo not given)	2%	12%	i	i	?	15µM*
Cc1ccc(S(C)(=O)=O)cc1C(=O)OCC(=O)N(Cc1ccccc1)Cc1ccccc1	-4%	-12%	?	i	16µM*	21µM*
CN(C)c1ccc(NC(=O)Nc2ccc3c(c2)c(=O)n(C)n3Cc2ccccc2)cc1	?	?	i	i	16µM*	23µM*
CCN(C(=O)CSc1nc2ccccc2n1CC(=O)Nc1ccc(F)cc1F)c1ccccc1	·	·	i	i	15µM*	23µM*
O=C(NCCC(=O)N(CCc1ccccc1)Cc1ccccc1)c1ccccc1Cl	-23%	-2%	?	i	23µM*	?
CCN(CC)S(=O)(=O)c1cccc(C(=O)NC(Cc2c[nH]c3ccccc23)c2nnc3n2CCC3)c1 (stereo not given)	11%	10%	i	i	?	-5%
COC(=O)[C@@]12C[C@@H](CC(=O)N3CCOCC3)C(=O)N(CCc3ccc(OC)c(OC)c3)C1=CCC(C)(C)C2	8%	15%	i	i	9%	7%
CSc1ccc(-c2nc3ccc(C)cn3c2Nc2ccccc2C)cc1	·	·	i	i	7%	-18%
CN(c1ccccc1)S(=O)(=O)c1cc(C(=O)Nc2ccccc2N2CCOCC2)ccc1Cl	-13%	-3%	i	?	9.2µM*	16µM*
Cc1ccc(N2C(SCC(=O)O)=NC(=Nc3cccc(C)c3)C23CCCC3)cc1	-5%	-8%	i	i	-4%	-2%
COC(=O)c1ccc(CNC(=O)c2ccc(S(=O)(=O)N(C)c3ccccc3OC)cc2)cc1	-5%	-8%	i	i	?	?
C=CCC[C@@H](Cc1ccc(F)cc1)C(=O)OC[C@@H]1CCCN1C(=O)[C@@H](CC=C)CC(=O)N(CCO)Cc1ccccc1	?	?	?	i	18µM*	16µM*
O=C(COC(=O)c1ccc(O)cc1)NCC1COc2ccccc2O1 (stereo not given)	-4%	-4%	i	i	-12%	2%
Cc1ccc(S(=O)(=O)N2CCN(c3nc(-c4ccc(C)s4)nc4ccccc34)CC2)cc1	16%	1%	·	·	?	-30%
COC(=O)c1ccc(NC(=O)CN(C)Cc2cccc(F)c2)cc1	3%	-4%	?	i	13µM*	-19%
C#CCNC(=O)C[C@@H]1C[C@@]2(C(=O)OC)CC(C)(C)CC=C2N(Cc2ccco2)C1=O	7%	8%	?	i	19%	17%
O=C(Nc1ccccc1)c1sccc1Oc1ccc([N+](=O)[O-])cc1F	-26%	-15%	i	i	21µM*	21µM*
SMILES	HT1080 IDH1KD tx	HT1080-NT tox	KB-V1 cytotox	KB-3-1 tox	TDP1 cell noCPT	TDP1 cell CPT
COc1ccc2c(c1)[C@H]1[C@H](CO2)[C@H](c2ccccc2)[C@]2(C)C(=O)Nc3cc(Cl)ccc3C(=O)N12	-26%	-16%	i	i	?	?
O=C(NCC1CCCO1)c1ccc(-c2ccccc2Cl)o1 (stereo not given)	2%	0%	i	i	-23%	-31%
CNC(=O)N(C1=NCCCCC1)c1ccc(Br)cc1	-15%	9%	i	i	-12%	-29%
Cc1cc(C)cc(NC2=CC(=O)CC(c3ccco3)C2)c1 (stereo not given)	-12%	-2%	16µM*	i	-26%	-14%
Cc1cccc(C)c1OCC(O)CN1CCN(c2ccccn2)CC1 (stereo not given)	9%	10%	i	i	-6%	4%
Cc1cc(=O)oc(C)c1C(=O)NC1CCCCCCC1	?	12%	i	i	-1%	-7%
CCn1cc(CN2CCc3c([nH]c4ccccc34)C2c2cccc(O)c2)c(C)n1 (stereo not given)	?	-19%	i	i	?	-1%
CN(C)c1ccc(/C=C/c2ccnc3c(Cl)cccc23)cc1	·	·	?	16µM*	7.9µM*	11µM*
CC(=O)Nc1ccc(NC(=O)C2(C)Cc3c(-c4cccc(NC(C)=O)c4)ccnc3O2)cc1 (stereo not given)	3%	26%	i	i	12%	13%
CNC(=S)N/N=C/c1cc(Br)cc(Br)c1O	23µM*	?	i	i	?	?

Bioassay records: PubChem, National Center for Advancing Translational Sciences (NCATS)
